Values joined by “and” are separate entries in the source; they are usually repeats but may differ in a detail not shown here. Equal entries are not always repeated. Records with an inconclusive call do not appear. Active and inactive are the calls of the source. Unless noted, calls follow the shape of the dose curve; as a rule, active = well fitted curve in the direction sought with a large enough effect in the repeat runs; inconclusive = weak or mixed curves; inactive = no such curve, though single readings can be large; an effect the other way counts as inactive or inconclusive.
Assays:
[1] = qHTS assay to identify small molecule agonists of the hypoxia (HIF-1) signaling pathway (AID 1224846; active = well fitted activation curve with a large enough effect in the signal ratio in the repeat runs, not every such curve was filed as active; the % refers to the signal ratio; also: % is scaled to controls: 0 for no effect and ±100 for the full control effect)
Summary of the method: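 Cell line: CellSensor HRE-bla ME-180; 2,000 cells/well; 0.5% dialyzed FBS; 5 h preincubation; DMSO compound pin transfer; 17 h, 37C, 5% CO2; CCF4-AM added; bla FRET signal scored for activation.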

[2] = qHTS assay to identify small molecule agonists of H2AX - cell viability counter screen (AID 1224847; calls by dose curve; also: nearly all actives have a fitted effect of over 30% in size; also: potency is read from the fitted curve at half-maximal effect)
Summary of the method: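 We seed wild-type CHO-K1 cells overnight, treat them for 3 hr at 37C with compounds in 15-concentration series, and quantify remaining viability by CellTiter-Glo luminescence.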

[3] = qHTS assay to identify small molecule antagonists of the estrogen related receptor (ERR) signaling pathway from Tox21 library (AID 1224848); also: potency is read from the fitted curve at half-maximal effect; nearly all actives have a fitted effect of over 50% in size
Summary of the method: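 Cells: ERR line, 2,000/well; 6 h preincubation 37 C/5% CO2. Cpd in DMSO via pin tool; 18 h, 37 C. ONE-Glo, 30 min RT, luminescence.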

[4] = qHTS assay to identify small molecule agonists of the estrogen related receptor (ERR) signaling pathway from Tox21 library (AID 1224849; calls by dose curve; also: % is scaled to controls: 0 for no effect and ±100 for the full control effect; nearly all actives have a fitted effect of over 15% in size); conditions: ERR reporter cell line, ONE-Glo luciferase, 18 h; at 92.4 µM (top of the series)
Summary of the method: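 ERR cells, 6 h pre-incubation 37 C/5% CO2; cpd in DMSO pinned; 18 h 37 C; ONE-Glo added, 30 min RT; luminescence read. Agonist mode, qHTS.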

[5] = qHTS RealTime-Glo MT Cell Viability Assay in HepG2 cells - 24 hour (AID 1224867); also: % is scaled to controls: 0 for no effect and ±100 for the full control effect; nearly all actives have a fitted effect of over 50% in size
Summary of the method: (§1)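 Viability was tracked continuously by NanoLuc luminescence from prosubstrate reduced by living HepG2 cells, at successive time points over 40 h of compound exposure. Cells with reagent were preincubated 5 h at 37 °C before compound addition.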

[6] = qHTS RealTime-Glo MT Cell Viability Assay in HEK293 cells - 32 hour (AID 1224868); also: nearly all actives have a fitted effect of over 50% in size; also: potency is read from the fitted curve at half-maximal effect
Summary of the method: (§2)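 Viability tracked continuously by luminescence as live cells reduce a prosubstrate for NanoLuc; HEK293 cells preincubated 5 h, compound-treated at 37 C, and read at 0, 8, 16, 24, 32 and 40 h.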

[7] = A CellTox Green Cytotoxicity Assay to monitor cytotoxicity in HEK293 cells - 0 hour (AID 1224869); also: % is scaled to controls: 0 for no effect and ±100 for the full control effect; nearly all actives have a fitted effect of over 50% in size
Summary of the method: (§3)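 Nonlytic real-time cytotoxicity: HEK293 + CellTox Green reagent plated, 5 h preincubation, pintool compound addition (23 nL in DMSO), 37 C for 40 h, fluorescence measured at successive time points.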

[8] = qHTS RealTime-Glo MT Cell Viability Assay in HepG2 cells - 40 hour (AID 1224870)
Summary of the method: (§4)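 HepG2 cells mixed with RealTime-Glo MT reagents (NanoLuc plus cell-permeant prosubstrate) were seeded at 600 cells/well, incubated 5 h at 37 C/5% CO2, then pinned with compounds in DMSO; nonlytic luminescence tracked viability during 40 h treatment.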

[9] = A CellTox Green Cytotoxicity Assay to monitor cytotoxicity in HEK293 cells - 40 hour (AID 1224871); also: % is scaled to controls: 0 for no effect and ±100 for the full control effect; nearly all actives have a fitted effect of over 45% in size
Summary of the method: as §3

[10] = qHTS RealTime-Glo MT Cell Viability Assay in HEK293 cells - 16 hour (AID 1224872)
Summary of the method: as §2

[11] = qHTS RealTime-Glo MT Cell Viability Assay in HEK293 cells - 40 hour (AID 1224874); conditions: RealTime-Glo luminescence; max response: active compounds read low; also: nearly all actives have a fitted effect of over 50% in size; also: potency is read from the fitted curve at half-maximal effect; as to max response: % is scaled to controls: 0 for no effect and ±100 for the full control effect
Summary of the method: (§5)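 Cells were seeded together with NanoLuc luciferase and a prosubstrate that viable cells reduce to a luciferase substrate. After a 5 h incubation at 37 C/5% CO2, compounds were added and luminescence was measured repeatedly during 40 h of treatment.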

[12] = A CellTox Green Cytotoxicity Assay to monitor cytotoxicity in HEK293 cells - 24 hour (AID 1224875); also: % is scaled to controls: 0 for no effect and ±100 for the full control effect; nearly all actives have a fitted effect of over 45% in size
Summary of the method: as §3

[13] = A CellTox Green Cytotoxicity Assay to monitor cytotoxicity in HepG2 cells - 16 hour (AID 1224876); also: % is scaled to controls: 0 for no effect and ±100 for the full control effect; nearly all actives have a fitted effect of over 45% in size
Summary of the method: (§6)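 Read-out is fluorescence of a cyanine dye excluded from live cells that stains DNA of dead HepG2 cells, with signal proportional to cytotoxicity. Plates were read at 0, 8, 16, 24, 32 and 40 h after compound addition.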

[14] = qHTS RealTime-Glo MT Cell Viability Assay in HepG2 cells - 32 hour (AID 1224877); also: % is scaled to controls: 0 for no effect and ±100 for the full control effect; nearly all actives have a fitted effect of over 55% in size
Summary of the method: as §1

[15] = A CellTox Green Cytotoxicity Assay to monitor cytotoxicity in HepG2 cells - 24 hour (AID 1224878); also: % is scaled to controls: 0 for no effect and ±100 for the full control effect; nearly all actives have a fitted effect of over 45% in size
Summary of the method: as §6

[16] = A CellTox Green Cytotoxicity Assay to monitor cytotoxicity in HepG2 cells - 40 hour (AID 1224879); also: nearly all actives have a fitted effect of over 40% in size; also: potency is read from the fitted curve at half-maximal effect
Summary of the method: as §6

[17] = qHTS RealTime-Glo MT Cell Viability Assay in HEK293 cells - 0 hour (AID 1224880)
Summary of the method: as §5

[18] = qHTS assay to identify small molecule agonists of the hypoxia (HIF-1) signaling pathway - cell viability counter screen (AID 1224844; calls by dose curve)
Summary of the method: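 ME-180 HRE-bla cells, 2,000/well, 0.5% dialyzed FBS; 5 hr settle, 17 hr compound at 37C/5% CO2; CCF4-AM reporter read first, then CellTiter-Glo luminescence after 30 min RT.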

[19] = qHTS assay to identify small molecule agonists of H2AX (AID 1224845; active = well fitted activation curve with a large enough effect in the signal ratio in the repeat runs, not every such curve was filed as active; the % refers to the signal ratio; also: % is scaled to controls: 0 for no effect and ±100 for the full control effect)
Summary of the method: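 Wild-type CHO-K1 cells plated overnight, then exposed 3 hr at 37C to compounds at 15 concentrations (0.76% DMSO). Lysed, then HTRF anti-pH2AX(S139)-cryptate/anti-H2AX-d2 detection after 24 hr at room temperature; emissions 665 and 620 nm.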

[20] = qHTS RealTime-Glo MT Cell Viability Assay in HepG2 cells - 8 hour (AID 1224873); also: % is scaled to controls: 0 for no effect and ±100 for the full control effect; nearly all actives have a fitted effect of over 55% in size
Summary of the method: as §4

Nc1ccc2c(O)cc(S(=O)(=O)O)cc2c1
active: Potency [3] 24.4 µM and 13.7 µM | Potency [6] 6.17 µM | Potency [11] 6.17 µM
inactive: outcome [1] | Potency [2] | activity change, positive = activation [4] -54% and -40.6% | Potency [5] | Potency [7] | Potency [8] | Potency [9] | Potency [10] | Potency [12] | Potency [13] | Potency [14] | Potency [15] | Potency [16] | Potency [17]

CC(C)(Oc1ccc(Cl)cc1)C(=O)O
inactive: Potency [18] | Potency [19] | Potency [2] | Potency [5] | Potency [7] | Potency [8] | Potency [9] | Potency [10] | Potency [20] | max response [11] 6.25% and 5.25% | Potency [12] | Potency [13] | Potency [14] | Potency [16] | Potency [17]

Cc1ccc(S(=O)(=O)O)cc1C
inactive: Potency [18] | Potency [19] | Potency [2] | Potency [5] | Potency [6] | Potency [7] | Potency [8] | Potency [9] | Potency [10] | Potency [20] | max response [11] -0.252% and 9.18% | Potency [12] | Potency [13] | Potency [14] | Potency [16] | Potency [17]

CN(Cc1cnc2nc(N)nc(N)c2n1)c1ccc(C(=O)N[C@@H](CCC(=O)O)C(=O)O)cc1
active: Potency [2] 636 nM and 1.1 µM | Potency [6] 110 nM and 67.4 nM | Potency [11] 49 nM and 53.5 nM
inactive: Potency [18] | Potency [5] | Potency [7] | Potency [8] | Potency [9] | Potency [10] | Potency [20] | Potency [12] | Potency [13] | Potency [14] | Potency [15] | Potency [16] | Potency [17]

C1COCCN1
inactive: Potency [18] | Potency [19] | Potency [2] | Potency [5] | Potency [7] | Potency [8] | Potency [9] | Potency [10] | Potency [20] | max response [11] -0.365% and -12.5% and 10.6% | Potency [12] | Potency [13] | Potency [14] | Potency [16] | Potency [17]

c1ccc2c(c1)ccc1cc3c(ccc4ccccc43)cc12
active: Potency [16] 4.32 µM and 1.22 µM
inactive: Potency [18] | Potency [2] | Potency [5] | Potency [7] | Potency [8] | Potency [9] | Potency [10] | Potency [20] | max response [11] 16% and 7.61% | Potency [12] | Potency [13] | Potency [14] | Potency [15] | Potency [17]

From PubChem BioAssay (Tox21)
